A short description of assay [1]: antimalarial activity against Dd2 strain (AID 2302;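 active = growth inhibition above 50% at the single 2 µM test dose, taken to imply half-maximal potency below 2 µM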;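 note: 0% = DMSO untreated growth and 100% = chloroquine plus artemisinin killed control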). Particulars: P. falciparum Dd2 in RBCs, LDH growth readout, 72 h; at 2 µM; active compounds read high.
A short description of assay [2]: HepG2 cytotoxicity, primary screen, cytotoxicity control for P. falciparum antimalarial project, cell-based, ATP luminescence (AID 2303;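 active = inhibition above 50%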;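 note: 0% = DMSO wells and 100% = digitonin-killed cells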). The conditions noted are these: HepG2 viability, 24-48 h, at 10 µM, active compounds read high.
Assay [3] deals with L-lactate dehydrogenase (Plasmodium falciparum (isolate CDC / Honduras)) (UniProt Q27743). Briefly: PfLDH activity inhibition – cell lysate, 3D7 strain, counter-screen for P. falciparum growth inhibition project (AID 2304).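 Note: 0% = vehicle and 100% = reference inhibitor.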 Particulars: P. falciparum 3D7 crude extract, LDH APAD/NBT absorbance; at 2 µM; active compounds read high.
Assay [4] can be described thus: inhibition of 3D7 malaria parasite growth – strain 3D7 (AID 2306).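 Note: 0% = DMSO wells and 100% = chloroquine plus artemisinin control wells.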 The conditions noted are these: P. falciparum 3D7 erythrocytic growth, LDH absorbance, 72 h; at 2 µM; active compounds read high.
The target of assay [5] is Calcium-dependent protein kinase 1 (Plasmodium falciparum (isolate 3D7)) (UniProt P62344). Briefly: PfCDPK1 kinase inhibitors, biochemical, TCAMS library (AID 1159585; cut-off not given, nearly all actives have IC50 up to about 0.98 µM;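 note: inhibitors leave more ATP so luminescence rises with inhibition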). The conditions noted are these: recombinant PfCDPK1, Kinase-Glo ATP depletion luminescence.
For assay [6], the target named is Plasmodium falciparum protein kinase 6 (PK6, PF3D7_1337100) (UniProt Q8IDW1). Put plainly: PfPK6 kinase inhibitors, biochemical, TCAMS library (AID 1159586). Particulars: recombinant PfPK6, Kinase-Glo ATP depletion luminescence.
Assay [7] concerns the target Protein kinase 7 (PK7), Plasmodium falciparum 3D7 (PF3D7_0213400) (UniProt Q7YTF7). Put plainly: inhibition of Plasmodium PK7 catalytic activity – biochemical, TCAMS antimalarial set, Kinase-Glo luminescence (AID 1159587). Particulars: recombinant PfPK7, Kinase-Glo ATP depletion luminescence.
Assay [8] concerns the target Calcium-dependent protein kinase 4 (Plasmodium falciparum (isolate 3D7)) (UniProt Q8IBS5). Briefly: PfCDPK4 kinase inhibitors, biochemical, TCAMS library (AID 1159588; cut-off not given, nearly all actives have IC50 up to about 0.91 µM). Particulars: recombinant PfCDPK4, Kinase-Glo ATP depletion luminescence.

Values without a mark were called inactive. For some of these results: Entries with a potency or affinity are not part of this list. Calls of active or inactive are those of the source. Unless noted, the rule behind the calls is not given here.

Calcium-dependent protein kinase 1 (Plasmodium falciparum (isolate 3D7)), sequence (P62344 whole entry, looked up): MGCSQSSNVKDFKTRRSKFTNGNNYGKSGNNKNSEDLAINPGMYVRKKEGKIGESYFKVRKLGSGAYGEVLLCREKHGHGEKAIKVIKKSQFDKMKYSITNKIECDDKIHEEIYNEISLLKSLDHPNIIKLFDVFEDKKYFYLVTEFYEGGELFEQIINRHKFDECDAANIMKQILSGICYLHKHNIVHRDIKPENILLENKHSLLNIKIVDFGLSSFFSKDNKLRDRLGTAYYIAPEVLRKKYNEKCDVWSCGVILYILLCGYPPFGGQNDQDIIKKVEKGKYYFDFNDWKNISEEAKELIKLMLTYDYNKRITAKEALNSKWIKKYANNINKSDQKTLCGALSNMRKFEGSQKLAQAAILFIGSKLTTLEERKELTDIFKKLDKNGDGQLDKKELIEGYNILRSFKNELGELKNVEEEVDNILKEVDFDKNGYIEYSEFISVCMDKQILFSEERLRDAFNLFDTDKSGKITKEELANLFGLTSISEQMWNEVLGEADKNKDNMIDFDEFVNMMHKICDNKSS
Calcium-dependent protein kinase 4 (Plasmodium falciparum (isolate 3D7)), sequence (Q8IBS5 whole entry, looked up): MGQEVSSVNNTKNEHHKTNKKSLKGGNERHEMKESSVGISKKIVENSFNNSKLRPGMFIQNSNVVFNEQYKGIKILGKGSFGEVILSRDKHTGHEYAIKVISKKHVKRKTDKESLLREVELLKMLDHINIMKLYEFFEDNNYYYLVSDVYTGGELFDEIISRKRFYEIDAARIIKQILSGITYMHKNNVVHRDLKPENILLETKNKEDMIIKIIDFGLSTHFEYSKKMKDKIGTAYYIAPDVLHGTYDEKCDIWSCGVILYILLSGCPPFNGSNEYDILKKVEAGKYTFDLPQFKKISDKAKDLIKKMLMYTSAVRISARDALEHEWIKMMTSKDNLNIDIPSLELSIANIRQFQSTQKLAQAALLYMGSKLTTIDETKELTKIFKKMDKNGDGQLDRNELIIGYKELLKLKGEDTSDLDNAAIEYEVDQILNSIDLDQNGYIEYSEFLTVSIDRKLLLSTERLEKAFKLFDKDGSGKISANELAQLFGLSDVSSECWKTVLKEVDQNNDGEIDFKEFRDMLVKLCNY
Protein kinase 7 (PK7), Plasmodium falciparum 3D7 (PF3D7_0213400), sequence (Q7YTF7 1-343): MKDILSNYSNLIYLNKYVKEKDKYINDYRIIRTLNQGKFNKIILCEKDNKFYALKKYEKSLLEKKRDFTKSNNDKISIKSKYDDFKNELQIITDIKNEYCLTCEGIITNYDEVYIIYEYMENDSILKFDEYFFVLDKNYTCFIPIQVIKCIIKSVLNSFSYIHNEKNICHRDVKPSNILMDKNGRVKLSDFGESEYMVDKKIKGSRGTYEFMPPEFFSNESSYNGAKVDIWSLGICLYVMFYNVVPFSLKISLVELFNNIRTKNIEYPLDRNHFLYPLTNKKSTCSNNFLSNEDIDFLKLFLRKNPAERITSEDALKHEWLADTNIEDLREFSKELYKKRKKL
L-lactate dehydrogenase (Plasmodium falciparum (isolate CDC / Honduras)), sequence (Q27743 whole entry, looked up): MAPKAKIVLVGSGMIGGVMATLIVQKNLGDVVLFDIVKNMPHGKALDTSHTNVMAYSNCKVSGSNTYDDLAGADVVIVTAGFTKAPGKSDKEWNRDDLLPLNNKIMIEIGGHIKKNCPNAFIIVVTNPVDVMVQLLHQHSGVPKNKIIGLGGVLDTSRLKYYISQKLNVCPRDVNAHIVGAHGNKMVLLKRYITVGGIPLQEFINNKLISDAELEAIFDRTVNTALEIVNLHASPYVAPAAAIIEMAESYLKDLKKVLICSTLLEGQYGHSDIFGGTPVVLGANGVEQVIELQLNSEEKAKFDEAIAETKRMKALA
Plasmodium falciparum protein kinase 6 (PK6, PF3D7_1337100), sequence (Q8IDW1 1-305): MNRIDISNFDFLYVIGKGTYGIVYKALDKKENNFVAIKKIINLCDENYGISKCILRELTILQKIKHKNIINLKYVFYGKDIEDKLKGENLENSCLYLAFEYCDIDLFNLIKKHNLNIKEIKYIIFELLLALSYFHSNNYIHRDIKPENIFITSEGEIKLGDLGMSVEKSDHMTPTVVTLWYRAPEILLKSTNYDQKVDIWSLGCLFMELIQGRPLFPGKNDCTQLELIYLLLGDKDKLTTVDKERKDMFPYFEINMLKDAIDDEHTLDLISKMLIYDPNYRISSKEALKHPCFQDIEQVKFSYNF

Regarding `Cc1cc(N[C@@H](C)C(=O)Nc2ccccc2)nc(NCCc2ccc(F)cc2)n1`, the figures for the growth inhibition in assay [1] and in assay [4] were 43% and 100% (active), respectively. Besides, the inhibition in assay [2] was 33%; in assay [3], -2%. The result in assay [5], in assay [6], in assay [7] and in assay [8] was inactive.

As to `COc1ccc2nccc(N(C)CC3(O)CCN(CCc4ccc5c(c4)OCCO5)CC3)c2n1`, the growth inhibition in assay [1] was 96% (active); in assay [4], 100% (active). Besides, the inhibition in assay [2] is 15%; in assay [3] it was -3%. The result in assay [5], in assay [6], in assay [7] and in assay [8] was inactive.

For the compound `COCCOC(=O)C(=O)c1c(-c2ccccc2)c(-c2ccc(OC)c(OC)c2)c2c3cc(OC)c(OC)cc3ccn12`, the growth inhibition in assay [1] is 100% (active); in assay [4], 101% (active). In addition, the inhibition in assay [2] was 4%; in assay [3], -2%. In addition, the outcome in assay [5], in assay [6], in assay [7] and in assay [8] was inactive.

With `COc1ccc2nccc([C@@H](O)CN3CCC(NC(=O)C(c4cc5ccccc5o4)N4CCN(c5ccc(F)cc5)CC4)CC3)c2c1` (stereo not given in full), the growth inhibition in assay [1] was 98% (active); in assay [4], 100% (active). The inhibition in assay [2] was 15%; in assay [3] it was -1%. The result in assay [5], in assay [6], in assay [7] and in assay [8] was inactive.

For the compound `O=C(/C=C/c1ccc(-c2nc3ccc(Cl)cc3[nH]2)cc1)NCc1cccc(F)c1`, the results for the growth inhibition in assay [1] and in assay [4] were 68% (active) and 99% (active), respectively. Moreover, the results for the inhibition in assay [2] and in assay [3] were 1% and 2%, respectively. Besides, the result in assay [5], in assay [6], in assay [7] and in assay [8] was inactive.

Turning to `COc1cc2c(cc1C=CC(=O)N1CCN(Cc3nc4sc(C)c(C)c4c(=O)[nH]3)CC1)OC(C)C2` (stereo not given), the growth inhibition in assay [1] is 87% (active); in assay [4] it was 82% (active). Also, the inhibition in assay [2] was -1%; in assay [3] it was -9%. The result in assay [5], in assay [6], in assay [7] and in assay [8] was inactive.

For the compound `O=C(/C=C/c1ccc(Cl)c(Cl)c1)NCCCCCN1CCC(NC(=O)Nc2ccc(F)c(F)c2)CC1`, the growth inhibition in assay [1] is 4%; in assay [4], 99% (active). The inhibition in assay [2] is 24%; in assay [3], 2%. In addition, the outcome in assay [5], in assay [6], in assay [7] and in assay [8] was inactive.

As to `CC(C)(C)OC(=O)N[C@@H](Cc1ccccc1)C(=O)Nc1cccc(-c2cccc(NC(=O)[C@H](Cc3ccccc3)NC(=O)OC(C)(C)C)c2)c1`, the growth inhibition in assay [1] was 97% (active); in assay [4], 106% (active). The values for the inhibition in assay [2] and in assay [3] were 10% and 6%, respectively. In addition, the result in assay [5], in assay [6], in assay [7] and in assay [8] was inactive.

For the compound `Cn1cnc2c(Nc3ccncc3)nc(-c3ccc4ccccc4c3)nc21`, the growth inhibition in assay [1] is 66% (active); in assay [4], 96% (active). The inhibition in assay [2] is 55% (active); in assay [3] it was 7%. Also, the result in assay [5], in assay [6], in assay [7] and in assay [8] was inactive.

Regarding `COc1cccc(-c2cc(-c3ccc(NC(=O)c4ccccc4)cc3)c3c(N)ncnc3n2)c1`, the growth inhibition is 98% (active) in assay [1] and 99% (active) in assay [4]. Further, the inhibition is -4% in assay [2] and 0% in assay [3]. Moreover, the outcome in assay [5], in assay [6], in assay [7] and in assay [8] was inactive.

As for `O=C(NC1CC1)c1ccc(N2CCCC(COc3ccccc3F)C2)nc1` (stereo not given), the growth inhibition was 92% (active) in assay [1] and 87% (active) in assay [4]. The inhibition in assay [2] was 8%; in assay [3], -2%. Further, the outcome in assay [5], in assay [6], in assay [7] and in assay [8] was inactive.

With `Cc1cc(C2NC(=O)c3ccccc3N2)c(C)n1-c1ccc2c(c1)OCO2` (stereo not given), the results for the growth inhibition in assay [1] and in assay [4] were 85% (active) and 86% (active), respectively. Further, the inhibition is 13% in assay [2] and -1% in assay [3]. The result in assay [5], in assay [6], in assay [7] and in assay [8] was inactive.

`COc1ccc(C2CC(c3cccs3)=NN2C(=O)c2ccccc2)cc1OC` (stereo not given): the growth inhibition in assay [1] is 83% (active); in assay [4], 99% (active). Also, the inhibition in assay [2] and in assay [3] was 5% each time. Further, the result in assay [5], in assay [6], in assay [7] and in assay [8] was inactive.

`COc1ccc2nc3cc(Cl)ccc3c(Nc3ccc(Sc4ccc(Nc5c6ccc(Cl)cc6nc6ccc(OC)cc56)cc4)cc3)c2c1`: the figures for the growth inhibition in assay [1] and in assay [4] were 94% (active) and 92% (active), respectively. For the same compound, the inhibition in assay [2] was 1%; in assay [3] it was -4%. Also, the result in assay [5], in assay [6], in assay [7] and in assay [8] was inactive.

With `O=C(N[C@H]1CCN(Cc2ccc(OC3CCN(Cc4ccccc4)CC3)cc2)C1)c1ccc(Cl)c(Cl)c1`, the values for the growth inhibition in assay [1] and in assay [4] were 6% and 90% (active), respectively. Besides, the inhibition in assay [2] is 37%; in assay [3], 1%. The result in assay [5], in assay [6], in assay [7] and in assay [8] was inactive.

Take `CC(C)CCNCc1ccc(OCc2cccc(COc3ccc(CNCCC(C)C)cc3I)c2)c(I)c1`: the growth inhibition in assay [1] was 49%; in assay [4], 91% (active). Further, the inhibition in assay [2] is 99% (active); in assay [3], 2%. Also, the result in assay [5], in assay [6], in assay [7] and in assay [8] was inactive.

In the case of `O=C(NCCCCCN1CCC(c2c[nH]c3ccccc23)CC1)Nc1ccc(Cl)cc1Cl`, the values for the growth inhibition in assay [1] and in assay [4] were 15% and 99% (active), respectively. In addition, the inhibition in assay [2] is 71% (active); in assay [3] it was -2%. The result in assay [5], in assay [6], in assay [7] and in assay [8] was inactive.

On to `CCOC(=O)c1ccc(NC(=O)NNC(=O)c2ccc(CCN3CCC(c4nc(COCC(F)(F)F)c(-c5ccc(F)cc5)o4)CC3)cc2)cc1`, for which the growth inhibition was 67% (active) in assay [1] and 103% (active) in assay [4]. Moreover, the inhibition in assay [2] is 10%; in assay [3], 0%. For the same compound, the result in assay [5], in assay [6], in assay [7] and in assay [8] was inactive.

For `COc1ccc(NC(=O)/C=C/c2ccccc2Cl)cc1OCCN1CCC(O)(c2ccc(Cl)c(C(F)(F)F)c2)CC1`, the growth inhibition in assay [1] is 9%; in assay [4], 101% (active). The inhibition in assay [2] is 37%; in assay [3], -1%. Also, the result in assay [5], in assay [6], in assay [7] and in assay [8] was inactive.

For the compound `O=S(=O)(c1cc2ccccc2s1)N(CCC(O)(C(F)(F)F)C(F)(F)F)Cc1cccc(O)c1`, the growth inhibition in assay [1] is 99% (active); in assay [4], 100% (active). For the same compound, the inhibition in assay [2] was -1%; in assay [3], 0%. For the same compound, the outcome in assay [5], in assay [6], in assay [7] and in assay [8] was inactive.

For the origin of these results see PubChem BioAssay.
